Experimental findings from PubChem BioAssay AID686979 (National Center for Advancing Translational Sciences (NCATS), 2013) are described below.

The structures appear in SMILES notation. In all, about 420,000 compounds went through this assay and about 50,000 (12%) were called active. Entries that show only a call come without a potency. Roughly 26% stayed inconclusive and do not appear here. Calls follow the shape of the dose curve; as a rule, active = well fitted inhibition curve with a large enough effect; inconclusive = small, poorly fitted or top-dose-only effect; inactive = flat fitted curve, though single readings scatter. Many of the other results were omitted from the sample, so actives are more common in it than they were.
Potency is read from the fitted curve at half-maximal effect.

The experiment can be described thus: qHTS for Inhibitors of human tyrosyl-DNA phosphodiesterase 1 (TDP1): qHTS in cells in presence of CPT. Also: nearly all actives have a fitted effect of over 55% in size. The settings on record: chicken DT40 Tdp1-/-;hTDP1 cells + 20 nM CPT, ATP luminescence, 48 h; series mostly up to 46.2 µM. Summed up:
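Chicken DT40 Tdp1-/- cells stably complemented with human TDP1 were seeded at 400 cells/well in medium containing 20 nM camptothecin, exposed to pin-transferred compounds, and grown at 37 °C for at least 48 hr. Viability was read as ATP luminescence.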
Regarding `CCOC(=O)c1ccc(NC(=O)CSc2nnc(COc3ccccc3OC)n2C)cc1`, the Potency entry is “inactive”.

With `CC(=O)Nc1ccc(OC(=O)COc2ccc(Br)cc2)cc1`, the Potency entry was “inactive”.

For the compound `COc1cc(OC)c(NC(=O)Cc2ccc(-n3c(C)nc4cccnc43)cc2)cc1Cl`, the Potency was 23.1 µM (active).

Regarding `C[C@@H](NC(=O)c1nc[nH]c1C(=O)N1CCN(C(=O)OC(C)(C)C)CC1)c1ccccc1`, the Potency result is “inactive”.

As for `O=C(NNC(=O)c1ccccc1O)c1ccccc1O`, the Potency was 5.17 µM (active).

In the case of `COc1ccc(C(=O)N/N=c2\oc3ccccc3cc2C(N)=O)cc1`, the Potency result is “inactive”.

On to `COc1cc(OC)cc(C(=O)OCC(=O)Nc2ccc(F)cc2F)c1`, for which the Potency result was “inactive”.

As to `COc1ccc(-n2c(Cc3cccn3C)nnc2SCC(=O)Nc2cc(C)cc(C)c2)cc1`, the Potency result was “inactive”.

On to `CCN1CCCC1CNC(=O)c1cc2cc(OC)c(OC)cc2[nH]1` (stereo not drawn), for which the Potency entry was “inactive”.

Consider `COc1ccc(CCNC(=O)COC(=O)Cc2ccccc2F)cc1`, for which the Potency result was “inactive”.

For `COC(=O)c1sc2ncccc2c1-n1c(C)ccc1C`, the Potency result is “inactive”.

In the case of `Cc1ccnc(SC2CC(=O)N(c3ccccc3)C2=O)n1` (stereo not drawn), the Potency entry was “inactive”.

Turning to `COC(=O)c1ccc(NC(=O)c2cc3c(CO)cnc(C)c3oc2=Nc2cccc(C(N)=O)c2)cc1`, the Potency result is “inactive”.

For `CCOc1c2ccc(C(=O)NCc3ccc4c(c3)OCO4)cc2nn1C`, the Potency entry was “inactive”.

With `COc1cccc(N2CCN(S(=O)(=O)c3ccc4c(c3)CCCN4C(C)=O)CC2)c1`, the Potency entry was “inactive”.

As to `CCCn1nc(C(=O)OCc2nc(N)nc(Nc3ccccc3C)n2)c2ccccc2c1=O`, the Potency result was “inactive”.

In the case of `Cc1ccc2c(=O)c(C(=O)c3ccc(F)cc3)cn(CC(=O)NC3CCCCC3)c2n1`, the Potency entry was “inactive”.

In the case of `O=C1CN(C(=O)c2cc(F)cc(F)c2)c2ccccc2N1`, the Potency entry was “inactive”.

Turning to `COc1ccc(CCNC(=O)CCC(=O)NC2CCCCC2)cc1OC`, the Potency result was “inactive”.

`CCN1C(=NCCc2cccnc2)N[C@@H](c2ccccc2)[C@H](C(=O)OC)[C@H]1C`: the Potency result is “inactive”.

Take `CCSc1ncc(Cl)c(C(=O)Nc2cc(C)ccc2C)n1`: the Potency result is “inactive”.

Consider `O=C(CCNS(=O)(=O)c1ccccc1C(F)(F)F)NCc1ccc2c(c1)OCO2`, for which the Potency entry is “inactive”.

Consider `CC(=O)c1cccc(OCc2cc(C(=O)NC(C)Cc3cccnc3)no2)c1` (stereo not drawn), for which the Potency is 16.4 µM (active).

As for `Nc1cc(=O)c2[nH]cnc2[nH]1`, the Potency result is “inactive”.

As to `COc1ccc(-n2c(SCC(=O)Nc3ccc(Cl)c(C)c3)nc3n[nH]c(C)c3c2=N)cc1`, the Potency was 13 µM (active).

As to `CCOc1ccc(CCNC(=O)COC(=O)C2CCN(S(=O)(=O)c3ccccc3)CC2)cc1OCC`, the Potency entry was “inactive”.

Turning to `O=C1C(=O)N(CCN2CCOCC2)C(c2cccc(Cl)c2)/C1=C(/O)c1ccc2c(c1)OCO2` (stereo not drawn), the Potency entry was “inactive”.

As to `COCCCn1c(SCC(=O)NC2CCCC2)nnc1-c1ccccc1`, the Potency entry was “inactive”.

For the compound `COCCn1c(C)cc(C(=O)CN2c3cccc4cccc(c34)S2(=O)=O)c1C`, the Potency result was “inactive”.

As for `N#Cc1c(C(F)(F)F)cc(-c2cccs2)nc1N1CCCCC1`, the Potency entry was “inactive”.

With `CCn1nc(C)c(NC(=O)/C=C/c2ccc(OC)c(COc3ccc(Br)cc3)c2)c1C`, the Potency was 16.4 µM (active).

For `CC1=C(C(=O)OCc2ccccc2)C(c2ccc(C(F)(F)F)cc2)NC(=O)N1CCCCCC(=O)O` (stereo not drawn), the Potency result was “inactive”.

As for `CCCCN(C(=O)c1ccc(S(=O)(=O)N2CCOCC2)cc1)C1CCS(=O)(=O)C1` (stereo not drawn), the Potency entry is “inactive”.

Consider `Cc1cccc(C)c1NC(=O)CNC(=O)c1ccc2c(c1)OCCO2`, for which the Potency entry was “inactive”.

With `COc1ccc2nc(SCC(=O)Nc3c(C)cc(C)cc3C)[nH]c2c1`, the Potency entry is “inactive”.

Take `CCOC(=O)c1ccc(Nc2cc(C)nc3nc(C)nn23)cc1`: the Potency result is “inactive”.

`CCCCNC(=O)N1CCCC(N(C)CCc2ccc(OC)c(OC)c2)C1` (stereo not drawn): the Potency entry was “inactive”.

For `O=C(CC1Oc2ccccc2NC1=O)NCCCN1CCN(Cc2ccccc2)CC1` (stereo not drawn), the Potency result is “inactive”.

Regarding `O=C1c2ccccc2C(O)N1Cc1ccccc1` (stereo not drawn), the Potency entry was “inactive”.

On to `CCOc1ccccc1NC(=O)Cn1c(=O)n(Cc2ccco2)c(=O)c2sc3ccccc3c21`, for which the Potency entry is “inactive”.

Take `Cc1ccc(NC(=O)c2cc3ccccc3o2)cc1`: the Potency entry was “inactive”.

Consider `CC(C)(C)c1ccc(/C=C2\SC(=O)N=C2N)cc1`, for which the Potency result is “inactive”.

As for `CC1CCCCC1NC(=O)COC(=O)Cc1ccc(Br)cc1` (stereo not drawn), the Potency result is “inactive”.

For the compound `COCCCNC(=O)c1c(NC(=O)c2cc(=O)c3cc(C)c(C)cc3o2)sc2c1CCCC2`, the Potency result is “inactive”.

Take `COc1cc(/C=C/C(=O)O)cc(S(=O)(=O)Nc2ccccc2C(=O)NCCc2ccccc2)c1OC`: the Potency entry is “inactive”.

Consider `Cc1nn(CC(=O)Nc2ccc(F)cc2)c(=O)c2ccccc12`, for which the Potency result is “inactive”.

Consider `COc1ccc(CCNC(=O)CS(=O)(=O)Cc2nc(-c3ccc(C)cc3)oc2C)cc1OC`, for which the Potency entry was “inactive”.

As to `Cc1cccc(C(=O)N2CCC(c3nc4ccccc4s3)CC2)c1`, the Potency result is “inactive”.

Consider `COc1ccc(OC)c(NC(=O)c2ccc3c(c2)CCN3S(C)(=O)=O)c1`, for which the Potency result was “inactive”.

As for `CCOC(=O)c1c(-c2ccc(C)cc2)csc1/N=C(\C)C1=C(O)c2ccccc2C1=O`, the Potency was 23.1 µM (active).

For the compound `COC(=O)c1sc(-c2ccc(C(C)(C)C)cc2)cc1NC(=O)/C=C/C(=O)O`, the Potency is 4.61 µM (active).

Take `CC(C)(C(=O)N1CCC1(C)C(=O)NS(=O)(=O)c1ccc(Br)cc1)c1ccccc1` (stereo not drawn): the Potency result was “inactive”.

On to `CC1CCCCN1S(=O)(=O)c1ccc(S(=O)(=O)N(CC(=O)Nc2ccccc2)Cc2cccs2)cc1` (stereo not drawn), for which the Potency is 25.9 µM (active).

Take `C[C@H](CO)N1C[C@H](C)[C@H](CN(C)C(=O)Nc2ccc3c(c2)OCO3)Oc2ncc(Br)cc2C1=O`: the Potency result is “inactive”.

For `Cc1nn(-c2ccccc2)c(C)c1/C=N/NC(=O)CSc1nc2ccccc2c(=O)n1-c1ccccc1`, the Potency is 16.4 µM (active).

`C[C@H](NC(=O)c1nc[nH]c1C(=O)NCC(=O)OC(C)(C)C)C(=O)OCc1ccccc1`: the Potency result was “inactive”.

Regarding `C/C(=N/NC(=O)C1COc2ccccc2O1)c1ccco1` (stereo not drawn), the Potency entry is “inactive”.

Turning to `CCOC(=O)c1ccccc1N1C(=O)C2Sc3[nH]c(=O)sc3C(/C=C/c3ccccc3)C2C1=O` (stereo not drawn), the Potency was 18.4 µM (active).

In the case of `O=C1/C(=C\c2ccc(O)cc2)CCC1CNc1ccc(Cl)cc1` (stereo not drawn), the Potency was 4.61 µM (active).

On to `N/C(=N\OC(=O)CCn1cccc(C(F)(F)F)c1=O)c1ccc(OC(F)(F)F)cc1`, for which the Potency result is “inactive”.

With `COc1ccc(NC(=O)C2C3CCC(O3)C2C(=O)O)cc1OC` (stereo not drawn), the Potency entry was “inactive”.

For `COCCN(CC(=O)Nc1ccccc1C)S(=O)(=O)c1ccc(S(=O)(=O)N2CCCC2)cc1`, the Potency entry was “inactive”.

`Cc1ccc(S(=O)(=O)N(CC(=O)Nc2ccc(Cl)cc2Cl)c2ccccc2C)cc1`: the Potency was 18.4 µM (active).
